# Results as given in PubChem BioAssay.
# “And” between values parts separate entries of the source, which are not always exact repeats. Identical values can stand only once. Results filed as inconclusive are left out. The source made the active and inactive calls.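 The calls were made as follows, unless noted: active = compounds killing one labelled cell type while sparing the other, by normalised counts and ratio limits, not self-fluorescent; inactive = the rest.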
# Legend:
# [1] = stimulators of insulin release from INS-1E, primary screen, cell-based, 5 mM glucose, NPC library (AID 1117329;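 active = compound raises insulin release from rat beta cells at 5 mM glucose, no numeric limit stated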); details: rat INS-1E insulin secretion, at 10 µM, stronger effect = higher value
# [2] = growth inhibition of GSK3B-pretreated HCT116 cells – cell-based, CellTiter-Glo, 0.2 to 20 µM (AID 1117336;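 active = compounds lowering colon cancer cell viability after pretreatment blocking the GSK3B kinase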); details: HCT116 viability after GSK3B inhibitor, at 20 µM, stronger effect = higher value
# [3] = inhibition of endothelial tube formation, primary screen, imaging, VEGF stimulated, CD31 staining, tube area, NPC library (AID 1117340;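 active = compound that reduces growth-factor-driven endothelial tube area in a mixed cell culture, no cutoff stated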); details: VEGF-stimulated ADSC/ECFC co-culture, at 10 µM, stronger effect = higher value
# [4] = glucagon-like peptide 1 release enhancers, primary assay, NCI-H716 cell line, NPC library (AID 1117341;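 active = compound raises GLP1 secretion from the human gut endocrine cells, with no numeric limit stated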); details: NCI-H716 cells, at 10 µM, stronger effect = higher value
# [5] = HCT116 colon cancer cell growth inhibition, primary screen, CellTiter-Glo luminescence, NPC library (AID 1117342;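 active = compounds that lower survival of HCT116 colon cancer cells in the luminescence readout, no numeric limit stated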); details: at 20 µM (top of the series)
# [6] = CellTiter-Glo luminescent readout of SW480 viability loss, NPC library primary (AID 1117343;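 active = compounds that lower viability of the colon cancer cells in the luminescence readout, with no numeric limit stated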); details: CellTiter-Glo luminescence; at 20 µM (top of the series)
# [7] = decreased DLD-1 cellular survival, CellTiter-Glo luminescent readout, NPC compound collection, primary HTS (AID 1117346;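 active = compounds that lower survival of DLD-1 colon cancer cells in the luminescence readout, no cutoff given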); details: DLD-1 viability, CellTiter-Glo luminescence; at 20 µM (top of the series)
# [8] = target: 6-phosphogluconate dehydrogenase, decarboxylating (Homo sapiens) (UniProt P52209); experiment: 6PGD enzyme inhibitors, primary screen, biochemical, human, recombinant enzyme, NADPH absorbance (AID 1159550;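 active = at least 20% inhibition of 6-phosphogluconate dehydrogenase activity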); details: recombinant 6PGD, NADPH absorbance 341 nm; at 10 µM; stronger effect = higher value
# Chain of 6-phosphogluconate dehydrogenase, decarboxylating (Homo sapiens) (P52209 whole entry, looked up): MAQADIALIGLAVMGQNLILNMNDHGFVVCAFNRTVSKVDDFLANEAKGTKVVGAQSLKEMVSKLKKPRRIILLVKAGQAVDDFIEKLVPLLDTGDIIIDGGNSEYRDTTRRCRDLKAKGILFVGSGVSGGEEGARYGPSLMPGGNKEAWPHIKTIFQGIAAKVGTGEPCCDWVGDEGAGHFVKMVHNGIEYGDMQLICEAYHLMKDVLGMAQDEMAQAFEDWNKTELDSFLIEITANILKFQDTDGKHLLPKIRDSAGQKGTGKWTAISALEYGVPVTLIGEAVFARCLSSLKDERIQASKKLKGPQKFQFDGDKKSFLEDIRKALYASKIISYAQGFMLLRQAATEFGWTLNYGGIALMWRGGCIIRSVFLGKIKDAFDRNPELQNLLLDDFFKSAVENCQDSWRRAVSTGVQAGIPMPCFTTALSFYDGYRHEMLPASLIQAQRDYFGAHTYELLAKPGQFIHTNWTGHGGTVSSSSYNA
# [9] = differential killing of epithelial or mesenchymal cells, primary screen, imaging, PC-3E GFP, TEM4-18 mCherry, co-culture (AID 1345086); details: imaging cell counts, at 1 µM; for red/green cell ratio (normalised): actives lie on both sides, counts scaled to control wells, 1 = unselective;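 as to all read-outs here: cells exposed to compound for 72 h before imaging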;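 as to red/green cell ratio (normalised): normalised mesenchymal count divided by normalised epithelial count so high means epithelial killing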
# [10] = growth inhibition of DIPG glioma cells, dose response, cell-based, SU-DIPG-XVII, MIPE5.0, CellTiter-Glo, qHTS (AID 1347060; cut-off not given, nearly all actives have AC50 up to about 26 µM;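 as to AC50: cells exposed to compound for 48 hours before viability readout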); details: SU-DIPG-XVII viability, CellTiter-Glo ATP luminescence
# [11] = growth inhibition of DIPG glioma cells, dose response, cell-based, SU-DIPG-XIII, MIPE4.0, CellTiter-Glo, qHTS (AID 1347061; cut-off not given, nearly all actives have AC50 up to about 37 µM;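 also: cells exposed to compound for 48 hours before readout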); details: SU-DIPG-XIII viability, CellTiter-Glo ATP luminescence
# [12] = growth inhibition of DIPG glioma cells, dose response, cell-based, JHH-DIPG-1, MIPE4.0, CellTiter-Glo, qHTS (AID 1347062; cut-off not given, nearly all actives have AC50 up to about 27 µM;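 as to AC50: cells exposed to compound for two days before readout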); details: JHH-DIPG-1 viability, CellTiter-Glo ATP luminescence
# [13] = growth inhibition of DIPG glioma cells, dose response, cell-based, SU-DIPG-IV, MIPE4.0, CellTiter-Glo, qHTS (AID 1347063; cut-off not given, nearly all actives have AC50 up to about 30 µM;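 also: compound exposure lasted 48 hours before the viability readout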); details: SU-DIPG-IV viability, CellTiter-Glo ATP luminescence
# [14] = growth inhibition of DIPG glioma cells, dose response, cell-based, SU-DIPG-XIII, MIPE5.0, CellTiter-Glo, qHTS (AID 1347064; cut-off not given, nearly all actives have AC50 up to about 23 µM;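 as to AC50: cells exposed to compound for 48 hours before the viability read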); details: SU-DIPG-XIII viability, CellTiter-Glo ATP luminescence
# [15] = measured here: epithelial PC-3E GFP cell survival
# [16] = measured here: mesenchymal TEM4-18 mCherry cell survival
smiles,measurement,setting,value
CN1C(C(=O)Nc2ccccn2)=C(O)c2sccc2S1(=O)=O,insulin secretion stimulation,[1],1.6% (inactive)
same,viability decrease,[2],-17.8% (inactive)
same,tube area decrease,[3],2.6% (inactive)
same,GLP1 secretion stimulation,[4],0.4% (inactive)
same,inhibition of viability,[5],8.2% (inactive)
same,viability decrease (inhibition),[6],13.4% (inactive)
same,viability decrease (inhibition),[7],-0.2% (inactive)
same,inhibition,[8],-2.82% (inactive)
same,red/green cell ratio (normalised),[9],0.82 (inactive)
same,normalised cell number,[9]; [15],1.14
same,normalised cell number,[9]; [16],0.93
same,outcome,[10],inactive
same,outcome,[11],inactive
same,outcome,[12],inactive
same,outcome,[13],inactive
same,outcome,[14],inactive
O=NN(CCCl)C(=O)NCCCl,insulin secretion stimulation,[1],-0.1% (inactive)
same,viability decrease,[2],-5.7% (inactive)
same,tube area decrease,[3],23.1% (inactive)
same,GLP1 secretion stimulation,[4],2.2% (inactive)
same,inhibition of viability,[5],-16.5% (inactive)
same,viability decrease (inhibition),[6],18.8% (inactive)
same,viability decrease (inhibition),[7],-24.6% (inactive)
same,inhibition,[8],0.0871% (inactive)
same,red/green cell ratio (normalised),[9],1.04 (inactive)
same,normalised cell number,[9]; [15],1.15
same,normalised cell number,[9]; [16],1.2
same,outcome,[10],inactive
same,outcome,[11],inactive
same,outcome,[12],inactive
same,outcome,[13],inactive
same,outcome,[14],inactive
N[C@@H](Cc1ccc(O)c(O)c1)C(=O)O,insulin secretion stimulation,[1],2.9% (inactive)
same,viability decrease,[2],68.9% (active)
same,tube area decrease,[3],-13.9% (inactive)
same,GLP1 secretion stimulation,[4],1.9% (inactive)
same,inhibition of viability,[5],49.9% (inactive)
same,viability decrease (inhibition),[6],66.7% (active)
same,viability decrease (inhibition),[7],47.5% (inactive)
same,inhibition,[8],2.07% (inactive)
same,red/green cell ratio (normalised),[9],0.88 (inactive)
same,normalised cell number,[9]; [15],1.01
same,normalised cell number,[9]; [16],0.89
same,outcome,[10],inactive
same,outcome,[11],inactive
same,outcome,[12],inactive
same,outcome,[13],inactive
O=C(O)c1cn(-c2ccc(F)cc2)c2cc(N3CCNCC3)c(F)cc2c1=O,insulin secretion stimulation,[1],0.8% (inactive)
same,viability decrease,[2],28.3% (inactive)
same,tube area decrease,[3],-4.3% (inactive)
same,GLP1 secretion stimulation,[4],-2.6% (inactive)
same,inhibition of viability,[5],29.7% (inactive)
same,viability decrease (inhibition),[6],-14.9% (inactive)
same,viability decrease (inhibition),[7],-10.5% (inactive)
same,inhibition,[8],0.148% (inactive)
same,red/green cell ratio (normalised),[9],0.95 (inactive) and 0.88 (inactive)
same,normalised cell number,[9]; [15],1.1 and 0.99
same,normalised cell number,[9]; [16],1.04 and 0.87
same,outcome,[10],inactive
same,outcome,[11],inactive
same,outcome,[12],inactive
same,outcome,[13],inactive
same,outcome,[14],inactive
Cc1cc(C2CCCCC2)n(O)c(=O)c1,insulin secretion stimulation,[1],0.4% (inactive)
same,viability decrease,[2],49.9% (active)
same,tube area decrease,[3],109% (active)
same,GLP1 secretion stimulation,[4],-3.2% (inactive)
same,inhibition of viability,[5],75.1% (active)
same,viability decrease (inhibition),[6],108% (active)
same,viability decrease (inhibition),[7],90.8% (active)
same,inhibition,[8],1.68% (inactive)
same,red/green cell ratio (normalised),[9],1.34 (inactive)
same,normalised cell number,[9]; [15],0.78
same,normalised cell number,[9]; [16],1.04
same,AC50,[10],2350 nM (active)
same,AC50,[11],16600 nM (active)
same,AC50,[13],3320 nM (active)
same,AC50,[14],4170 nM (active)
CNC[C@H](O)c1cccc(O)c1,insulin secretion stimulation,[1],0% (inactive)
same,viability decrease,[2],-4.6% (inactive)
same,tube area decrease,[3],-2.9% (inactive)
same,GLP1 secretion stimulation,[4],1.4% (inactive)
same,inhibition of viability,[5],3.8% (inactive)
same,viability decrease (inhibition),[6],12.3% (inactive)
same,viability decrease (inhibition),[7],-9.9% (inactive)
same,inhibition,[8],10.8% (inactive)
same,red/green cell ratio (normalised),[9],1.3 (inactive)
same,normalised cell number,[9]; [15],0.85
same,normalised cell number,[9]; [16],1.11
same,outcome,[10],inactive
same,outcome,[11],inactive
same,outcome,[12],inactive
same,outcome,[13],inactive
same,outcome,[14],inactive
CC(=O)Oc1ccccc1C(=O)O,insulin secretion stimulation,[1],0.1% (inactive)
same,viability decrease,[2],-8.9% (inactive)
same,tube area decrease,[3],9.2% (inactive)
same,GLP1 secretion stimulation,[4],-3.4% (inactive)
same,inhibition of viability,[5],-5.9% (inactive)
same,viability decrease (inhibition),[6],-3.9% (inactive)
same,viability decrease (inhibition),[7],-4.2% (inactive)
same,inhibition,[8],15.9% (inactive)
same,red/green cell ratio (normalised),[9],0.84 (inactive)
same,normalised cell number,[9]; [15],1.28
same,normalised cell number,[9]; [16],1.08
same,outcome,[10],inactive
same,outcome,[12],inactive
same,outcome,[13],inactive
OC[C@H]1O[C@@H](O[C@@H]2[C@@H](CO)O[C@](O)(CO)[C@H]2O)[C@H](O)[C@@H](O)[C@H]1O,insulin secretion stimulation,[1],0.5% (inactive)
same,viability decrease,[2],-11.1% (inactive)
same,tube area decrease,[3],-2.5% (inactive)
same,GLP1 secretion stimulation,[4],0.8% (inactive)
same,inhibition of viability,[5],10% (inactive)
same,viability decrease (inhibition),[6],86.9% (active)
same,viability decrease (inhibition),[7],-4.2% (inactive)
same,inhibition,[8],0.0837% (inactive)
same,red/green cell ratio (normalised),[9],1.2 (inactive)
same,normalised cell number,[9]; [15],1.03
same,normalised cell number,[9]; [16],1.23
same,outcome,[10],inactive
same,outcome,[11],inactive
same,outcome,[13],inactive
same,outcome,[14],inactive
NC(CO)C(=O)NNCc1ccc(O)c(O)c1O (centres undefined),insulin secretion stimulation,[1],2.2% (inactive)
same,viability decrease,[2],55.6% (active)
same,tube area decrease,[3],-12.6% (inactive)
same,GLP1 secretion stimulation,[4],8.5% (inactive)
same,inhibition of viability,[5],84.4% (active)
same,viability decrease (inhibition),[6],145% (active)
same,viability decrease (inhibition),[7],103% (active)
same,inhibition,[8],-10.3% (inactive)
same,red/green cell ratio (normalised),[9],1.1 (inactive)
same,normalised cell number,[9]; [15],1.12
same,normalised cell number,[9]; [16],1.23
same,outcome,[10],inactive
same,outcome,[11],inactive
same,outcome,[12],inactive
same,outcome,[13],inactive
same,outcome,[14],inactive
O=C(NC(Cc1cc(=O)[nH]c2ccccc12)C(=O)O)c1ccc(Cl)cc1 (centres undefined),insulin secretion stimulation,[1],2.6% (inactive)
same,viability decrease,[2],-6.2% (inactive)
same,tube area decrease,[3],19.9% (inactive)
same,GLP1 secretion stimulation,[4],-0.3% (inactive)
same,inhibition of viability,[5],3.17% (inactive)
same,viability decrease (inhibition),[6],22.7% (inactive)
same,viability decrease (inhibition),[7],-11.3% (inactive)
same,inhibition,[8],4.66% (inactive)
same,red/green cell ratio (normalised),[9],1.12 (inactive)
same,normalised cell number,[9]; [15],0.89
same,normalised cell number,[9]; [16],0.99
same,outcome,[10],inactive
same,outcome,[12],inactive
same,outcome,[13],inactive
same,outcome,[14],inactive
NC(=O)NO,insulin secretion stimulation,[1],0% (inactive)
same,viability decrease,[2],48.8% (inactive)
same,tube area decrease,[3],4.9% (inactive)
same,GLP1 secretion stimulation,[4],-2% (inactive)
same,inhibition of viability,[5],23.9% (inactive)
same,viability decrease (inhibition),[6],8.5% (inactive)
same,viability decrease (inhibition),[7],-7.1% (inactive)
same,inhibition,[8],-7.1% (inactive)
same,red/green cell ratio (normalised),[9],1.09 (inactive)
same,normalised cell number,[9]; [15],1.01
same,normalised cell number,[9]; [16],1.1
same,outcome,[10],inactive
same,AC50,[12],526 nM (active)
same,AC50,[13],1870 nM (active)
same,outcome,[14],inactive
